Here are results for seven molecules from PMC5540273 (PLoS ONE, 2017).

Test systems include PAK6; PAK7; PDGFRA; PDGFRB; PDPK1; PFTAIRE2; PHKG1; PHKG2; PIK3C2B; PIK3C2G; PIK3CA; PIK3CB; PIK3CD; PIK3CG; PIKFYVE.
What all share (conditions): concentration: 1 μM, replicates: in singlicate; n = 1
In a further assay the test system is T1, PCTK1.
T1 construct: gene CDK16

The test system of the next assay is T2, PCTK2.
T2 construct: gene CDK17

For a further assay, the system named is T3, PCTK3.
T3 construct: gene CDK18

The test system of another assay is T4, PFTK1.
T4 construct: gene CDK14

In a further assay the test system is T5, PIK4CB.
T5 construct: gene PI4KB
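Further: KINOMEscan kinase panel screen.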

Regarding `Cn1ccc2ncnc(Oc3ccc(NC(=O)Nc4ccccc4)cc3)c21`, the “%Inh” value is given as 0% with PAK6; 0% in the assay with PAK7; 1% in the assay with PCTK1; 4% in the assay on PCTK2; 1% in the assay on PCTK3; 97.6% in the assay with PDGFRA. Further, the “%Inh” value amounted to 100% in the assay with PDGFRB; 0% with PDPK1; 0% in the assay on PFTAIRE2; 0% with PFTK1; 0% in the assay on PHKG1; 0% with PHKG2. In addition, the “%Inh” value in the assay with PIK3C2B came out at 0%; with PIK3C2G it was 22%; in the assay on PIK3CA it was 0%; in the assay with PIK3CB, 16%; in the assay on PIK3CD it was 0%; with PIK3CG, 0%. Also, the results for the “%Inh” value in the assay with PIK4CB and in the assay with PIKFYVE were 0% and 21%, respectively.

Consider `COC(=O)c1c(-c2ccccc2)c2cc(OC)ccc2c(=O)n1Cc1ccccc1`, for which the “%Inh” value in the assay on PAK6 is 3%; with PAK7, 5%; with PCTK1, 0%; in the assay on PCTK2, 4%; with PCTK3 it was 9%; with PDGFRA, 70%. Moreover, the “%Inh” value is given as 99.5% with PDGFRB; 0% in the assay with PDPK1; 10% in the assay with PFTAIRE2; 6% in the assay with PFTK1; 7% with PHKG1; 31% in the assay with PHKG2. For the same molecule, the “%Inh” value is reported as 0% in the assay with PIK3C2B; 0% with PIK3C2G; 3% with PIK3CA; 14% in the assay on PIK3CB; 5% with PIK3CD; 0% in the assay on PIK3CG. For the same molecule, the “%Inh” value in the assay on PIK4CB amounted to 0%; in the assay with PIKFYVE, 13%.

For `COc1ccc(C2=C(Nc3cccc(C(=O)O)c3)C(=O)NC2=O)cc1` [SB-390765], the “%Inh” value is given as 0% in the assay with PAK6; 0% in the assay on PAK7; 1% with PCTK1; 8% with PCTK2; 0% in the assay with PCTK3; 30% with PDGFRA. Moreover, the “%Inh” value stood at 0% in the assay with PDGFRB; 21% in the assay with PDPK1; 24% in the assay on PFTAIRE2; 6% with PFTK1; 0% with PHKG1; 0% with PHKG2. Besides, the “%Inh” value with PIK3C2B came to 23%; in the assay with PIK3C2G, 21%; with PIK3CA, 0%; in the assay on PIK3CB, 40%; in the assay with PIK3CD, 16%; in the assay with PIK3CG it was 27%. Also, the “%Inh” value in the assay on PIK4CB is on record as 22%; in the assay on PIKFYVE, 0%.

Turning to `Cn1cncc1-c1ccc2ncnc(Nc3ccc(OCc4ccccc4)cc3)c2c1` [GW320571], the “%Inh” value in the assay with PAK6 came to 0%; in the assay on PAK7, 0%; in the assay on PCTK1 it was 0%; in the assay on PCTK2, 0%; in the assay on PCTK3, 7%; with PDGFRA, 0%. The “%Inh” value is reported as 9% in the assay on PDGFRB; 9% in the assay with PDPK1; 20% in the assay on PFTAIRE2; 0% in the assay on PFTK1; 5% in the assay on PHKG1; 1% in the assay with PHKG2. Moreover, the “%Inh” value is listed as 61% in the assay on PIK3C2B; 57% with PIK3C2G; 0% in the assay on PIK3CA; 0% with PIK3CB; 7% with PIK3CD; 6% in the assay on PIK3CG. The “%Inh” value in the assay on PIK4CB and with PIKFYVE was 0% each time.

Take `CS(=O)(=O)c1ccc(-c2c(-c3ncn[nH]3)sc(N3CCOCC3)c2C#N)cc1`: the “%Inh” value is listed as 12% with PAK6; 0% in the assay with PAK7; 0% in the assay with PCTK1; 3% in the assay on PCTK2; 14% in the assay with PCTK3; 6% in the assay on PDGFRA. Further, the “%Inh” value in the assay with PDGFRB is reported as 20%; in the assay with PDPK1 it was 0%; with PFTAIRE2, 0%; in the assay with PFTK1, 13%; with PHKG1 it was 9%; in the assay on PHKG2 it was 7%. Further, the “%Inh” value is 0% in the assay with PIK3C2B; 14% in the assay on PIK3C2G; 96.9% in the assay on PIK3CA; 97.3% in the assay with PIK3CB; 65% with PIK3CD; 57% in the assay on PIK3CG. In addition, the “%Inh” value in the assay on PIK4CB was determined as 0%; with PIKFYVE, 40%.

Consider `Cc1cccc(-c2nc(Nc3ccncc3)c3ccccc3n2)n1` [GW855857], for which the “%Inh” value in the assay on PAK6 came to 3%; in the assay on PAK7, 0%; in the assay with PCTK1, 0%; in the assay with PCTK2 it was 10%; with PCTK3, 0%; in the assay with PDGFRA, 0%. Also, the “%Inh” value is recorded as 3% in the assay with PDGFRB; 24% with PDPK1; 0% with PFTAIRE2; 0% in the assay on PFTK1; 47% in the assay with PHKG1; 3% with PHKG2. The “%Inh” value with PIK3C2B, in the assay on PIK3C2G, with PIK3CA, in the assay on PIK3CB, in the assay on PIK3CD and with PIK3CG was 0% throughout. For the same molecule, the “%Inh” value is 0% with PIK4CB and 57% in the assay on PIKFYVE.

Consider `CC1=C(C(=O)Nc2cc3cn[nH]c3cc2F)C(c2ccc(C(F)(F)F)cc2)CC(=O)N1` (centres unmarked) [GSK429286], for which the “%Inh” value with PAK6 came to 0%; with PAK7, 0%; with PCTK1 it was 3%; in the assay on PCTK2, 0%; with PCTK3, 5%; in the assay on PDGFRA, 0%. Further, the “%Inh” value is 18% with PDGFRB; 0% with PDPK1; 0% with PFTAIRE2; 12% in the assay on PFTK1; 0% in the assay on PHKG1; 0% with PHKG2. Besides, the “%Inh” value was 0% in the assay on PIK3C2B; 0% in the assay with PIK3C2G; 0% in the assay with PIK3CA; 0% in the assay on PIK3CB; 34% with PIK3CD; 0% in the assay with PIK3CG. Further, the “%Inh” value with PIK4CB and in the assay with PIKFYVE was 0% each time.
